# Test results: PubChem BioAssay (NCATS)
# Results filed as inconclusive are left out. Active and inactive are the calls of the source. Unless noted, calls follow the shape of the dose curve; as a rule, active = well fitted curve in either direction with a large enough effect (not every such curve was filed as active); inconclusive = small, poorly fitted or top-dose-only effect, or another doubt; inactive = flat fitted curve, though single readings scatter.
# What was measured:
# [1] = AP1 Signaling Pathway (AID 357);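 also: ME-180 reporter cells stimulated with EGF at its EC50 level; % is scaled to controls: 0 for no effect and ±100 for the full control effect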
# Summary of the method: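 In this screen, ME-180 cells in Opti-MEM with 0.5% dialyzed FBS received EC50 EGF and compound titrations for 5 h. AP-1 reporter beta-lactamase was detected via CCF4 ratio, giving AC50 for positive and negative modulators.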
# [2] = molecular target: Cytochrome P450 1A2 (Homo sapiens) (UniProt P05177); experiment: p450-cyp1a2 (AID 410; calls by dose curve; also: potency is read from the fitted curve at half-maximal effect;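 as to activity change, negative = inhibition: -100% = full effect of reference inhibitor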)
# Chain of Cytochrome P450 1A2 (Homo sapiens) (P05177 whole entry, looked up): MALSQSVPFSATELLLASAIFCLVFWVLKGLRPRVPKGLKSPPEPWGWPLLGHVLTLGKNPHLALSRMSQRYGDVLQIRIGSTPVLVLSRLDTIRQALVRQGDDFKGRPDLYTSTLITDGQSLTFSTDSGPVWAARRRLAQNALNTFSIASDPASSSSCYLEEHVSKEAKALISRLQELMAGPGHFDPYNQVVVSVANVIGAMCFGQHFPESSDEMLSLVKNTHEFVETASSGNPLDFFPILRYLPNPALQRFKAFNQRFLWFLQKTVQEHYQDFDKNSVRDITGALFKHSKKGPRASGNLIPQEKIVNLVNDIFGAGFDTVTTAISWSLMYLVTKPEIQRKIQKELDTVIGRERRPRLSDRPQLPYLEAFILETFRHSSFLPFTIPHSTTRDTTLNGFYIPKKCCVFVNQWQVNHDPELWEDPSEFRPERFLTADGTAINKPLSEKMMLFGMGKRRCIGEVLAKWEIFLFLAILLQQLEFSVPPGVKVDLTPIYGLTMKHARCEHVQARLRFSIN
# Summary of the method: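 20nM CYP1A2, 100uM Luciferin-ME (=Km), 100mM KPO4; cpd 10 min RT; +NADPH regen, 60 min RT; stop/detect 20 min; luminescence. Normalized to furafylline 57 uM = full inhibition.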
# [3] = Stat Signaling Pathway (AID 446);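 also: ME-180 cervical cancer cells given 40 pM IL-6 alongside compound; SIE-controlled beta-lactamase reporter measured as 460/530 nm FRET emission ratio; % is scaled to controls: 0 for no effect and ±100 for the full control effect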
# Summary of the method: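 FRET read-out (405 nm excitation, 460/530 nm emission) of a beta-lactamase reporter under a STAT-inducible element in ME-180 cervical carcinoma cells. Cells with compound receive 40 pM IL-6 for 5 h. Values are normalised to AC90 stimulation and AC90 JAK-inhibitor controls.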
# [4] = molecular target: Glucocorticoid receptor (Homo sapiens) (UniProt P04150); experiment: GR-GFP Redistribution (AID 450;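 active = compounds whose dose series gives a full or clear partial fitted curve of increased nuclear translocation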; also: potency is read from the fitted curve at half-maximal effect); settings: U2OS GR-GFP nuclear translocation, laser cytometry, 2 h
# Chain of Glucocorticoid receptor (Homo sapiens) (P04150 whole entry, looked up, the tested form may be a part): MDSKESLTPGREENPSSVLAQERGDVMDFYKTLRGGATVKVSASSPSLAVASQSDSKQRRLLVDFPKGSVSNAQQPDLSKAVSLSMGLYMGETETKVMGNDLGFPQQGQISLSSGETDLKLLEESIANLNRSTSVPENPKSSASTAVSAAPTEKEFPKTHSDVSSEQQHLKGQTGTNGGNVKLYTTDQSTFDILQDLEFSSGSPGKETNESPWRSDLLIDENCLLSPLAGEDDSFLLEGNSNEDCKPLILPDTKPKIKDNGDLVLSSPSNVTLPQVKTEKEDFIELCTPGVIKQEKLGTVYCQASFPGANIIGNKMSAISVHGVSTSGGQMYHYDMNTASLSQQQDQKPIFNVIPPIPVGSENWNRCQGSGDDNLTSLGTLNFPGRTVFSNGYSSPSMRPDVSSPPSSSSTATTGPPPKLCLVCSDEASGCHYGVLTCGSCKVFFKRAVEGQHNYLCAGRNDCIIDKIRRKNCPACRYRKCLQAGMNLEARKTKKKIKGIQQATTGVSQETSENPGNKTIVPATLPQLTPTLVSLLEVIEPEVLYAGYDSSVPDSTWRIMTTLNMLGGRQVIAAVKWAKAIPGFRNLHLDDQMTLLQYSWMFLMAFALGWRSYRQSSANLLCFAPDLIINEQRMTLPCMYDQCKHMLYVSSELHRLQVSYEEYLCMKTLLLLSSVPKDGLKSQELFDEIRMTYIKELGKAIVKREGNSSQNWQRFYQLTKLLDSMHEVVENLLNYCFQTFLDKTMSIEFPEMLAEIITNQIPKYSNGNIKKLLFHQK
# [5] = molecular target: Glucocorticoid receptor (Homo sapiens) (UniProt P04150); experiment: GR-EFC Redistribution (AID 451; calls by dose curve; also: potency is read from the fitted curve at half-maximal effect); settings: CHO-K1 GR-EFC translocation, beta-gal luminescence, 2 h
# Summary of the method: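 CHO-K1 cells stably expressing nuclear-localized β-gal enzyme acceptor and GR fused C-terminally to the enzyme donor fragment; ligand-driven nuclear translocation restores β-gal by complementation. Compounds titrated up to 46 uM final, 2 h at 37 °C; luminescence read.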
# [6] = molecular target: Mitogen-activated protein kinase 10 (Mus musculus) (UniProt Q61831); experiment: JNK3 AlphaScreen Assay (AID 530);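 also: kinase came from lysate of stimulated human HepG2 cells; signal reports phosphorylation of biotinylated GST-cJun 1-79 at Ser73 with 10 µM ATP; % is scaled to controls: 0 for no effect and ±100 for the full control effect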
# Summary of the method: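 Biotinylated GST-cJun(1-79) served as substrate for JNK3 in HepG2 lysates stimulated with IL-1beta and TNF-alpha. ATP was 10 uM final, pH 7.6. Ser73 phosphorylation was quantified by AlphaScreen (680 nm excitation).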
# [7] = molecular target: 3',5'-cyclic-AMP phosphodiesterase 4B (Homo sapiens) (UniProt Q07343); experiment: qHTS Assay for Inhibitors of PDE-IV (AID 607; active = well fitted activation curve with a large enough effect in the main read-out, with a control signal flat, not every such curve was filed as active; also: % of control where 0% means no effect)
# Chain of 3',5'-cyclic-AMP phosphodiesterase 4B (Homo sapiens) (Q07343 whole entry, looked up): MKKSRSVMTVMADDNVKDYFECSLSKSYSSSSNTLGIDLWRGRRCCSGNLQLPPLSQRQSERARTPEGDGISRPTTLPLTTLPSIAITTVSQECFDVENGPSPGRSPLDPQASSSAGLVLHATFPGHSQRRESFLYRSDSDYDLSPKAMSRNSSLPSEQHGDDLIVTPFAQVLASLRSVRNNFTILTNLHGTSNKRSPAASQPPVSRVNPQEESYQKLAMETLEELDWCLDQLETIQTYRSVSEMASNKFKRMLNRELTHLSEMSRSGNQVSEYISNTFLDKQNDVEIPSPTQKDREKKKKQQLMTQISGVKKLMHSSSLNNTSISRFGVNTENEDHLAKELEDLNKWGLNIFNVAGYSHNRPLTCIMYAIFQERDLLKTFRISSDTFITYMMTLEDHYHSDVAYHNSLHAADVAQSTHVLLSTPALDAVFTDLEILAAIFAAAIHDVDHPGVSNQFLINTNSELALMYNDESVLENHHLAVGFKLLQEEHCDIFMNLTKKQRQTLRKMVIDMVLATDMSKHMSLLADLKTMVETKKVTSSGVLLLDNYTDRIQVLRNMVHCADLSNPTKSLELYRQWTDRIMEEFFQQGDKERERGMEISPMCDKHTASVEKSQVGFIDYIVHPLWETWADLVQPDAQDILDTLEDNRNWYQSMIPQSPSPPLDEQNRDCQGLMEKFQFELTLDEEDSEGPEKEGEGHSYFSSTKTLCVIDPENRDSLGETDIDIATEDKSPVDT
# Summary of the method: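 Cell-based read-out of cAMP via a modified cyclic nucleotide-gated channel and membrane potential dye (535/590 nm) in HEK293 cells expressing PDE4 endogenously. Compounds tested up to 22.9 uM final; 100 uM RO 20-1724 reference.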
# [8] = molecular target: Cytochrome P450 3A4 (Homo sapiens) (UniProt P08684); experiment: qHTS Assay for Activators of Cytochrome P450 3A4 (AID 885; active = well fitted curve in the direction sought with a large enough effect; an effect the other way counts as inactive or inconclusive; also: nearly all actives have a fitted effect of over 65% in size; also: potency is read from the fitted curve at half-maximal effect)
# Chain of Cytochrome P450 3A4 (Homo sapiens) (P08684 whole entry, looked up): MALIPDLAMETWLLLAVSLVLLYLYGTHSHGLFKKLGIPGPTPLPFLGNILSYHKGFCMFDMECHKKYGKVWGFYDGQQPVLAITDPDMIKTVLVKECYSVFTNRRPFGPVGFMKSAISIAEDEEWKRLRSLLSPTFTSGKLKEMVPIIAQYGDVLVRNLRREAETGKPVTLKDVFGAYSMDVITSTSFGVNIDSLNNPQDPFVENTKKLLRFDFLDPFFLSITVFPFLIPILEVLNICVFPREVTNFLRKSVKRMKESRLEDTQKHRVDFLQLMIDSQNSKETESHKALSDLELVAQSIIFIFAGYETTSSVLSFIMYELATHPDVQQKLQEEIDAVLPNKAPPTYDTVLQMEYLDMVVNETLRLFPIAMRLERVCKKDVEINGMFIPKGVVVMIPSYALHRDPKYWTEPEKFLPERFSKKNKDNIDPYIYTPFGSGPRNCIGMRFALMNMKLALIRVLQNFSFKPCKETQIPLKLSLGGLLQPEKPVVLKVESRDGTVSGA
# Summary of the method: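 Luminescent readout of luciferin formed from 25 uM Luciferin-PPXE (KM level) by 20 nM CYP3A4 in 200 mM KPO4, with 60 min NADPH-driven reaction at room temperature after 10 min compound exposure. Ketoconazole (57 uM) defined 100% inhibition.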
# [9] = qHTS Assay for Lipid Storage Modulators (AID 1519; calls by dose curve); settings: Drosophila S3 cells, BODIPY lipid droplet/cell ratio, laser cytometry, cells loaded with oleic acid
# Summary of the method: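 Cells seeded at 5,000 per well were treated with compounds over a concentration series and loaded with oleic acid (400 uM, as added). Lipid droplet fluorescence (488 nm excitation, 500-530 nm channel) was read by laser-scanning cytometry and normalized to 20 uM Triacsin C.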
# [10] = NFAT Signaling Pathway (AID 444); settings: Jurkat NFAT-bla M1, carbachol, beta-lactamase ratio, 5 h; at 7.69 µM (top of the series);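 also: carbachol stimulus at about its EC50 of 1 µM final; % is scaled to controls: 0 for no effect and ±100 for the full control effect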
# Summary of the method: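 Jurkat cells carrying an NFAT-driven β-lactamase reporter and co-transfected muscarinic M1 receptor were treated with compound plus carbachol (1 uM final, an EC50 level) for 5 h at 37 °C. CCF4 loading followed for 1 h at RT; 460/530 nm ratio gave %activity.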
# [11] = Primary qHTS for small molecule stabilizers of the endoplasmic reticulum resident proteome: Secreted ER Calcium Modulated Protein (SERCaMP) assay (AID 1508630; active = well fitted curve in the direction sought with a large enough effect; an effect the other way counts as inactive or inconclusive; also: % is scaled to controls: 0 for no effect and ±100 for the full control effect)
# Summary of the method: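 The SH-SY5Y reporter protocol was run at 3 concentrations up to 38.3 uM (primary) or 11 concentrations (follow-up): 16 h compound, 100 nM thapsigargin for 4 h, then extracellular luciferase luminescence.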
# [12] = molecular target: Cytochrome P450 2D6 (Homo sapiens) (UniProt P10635); experiment: qHTS Assay for Inhibitors and Substrates of Cytochrome P450 2D6 (AID 891; active = well fitted curve in the direction sought with a large enough effect; an effect the other way counts as inactive or inconclusive; also: potency is read from the fitted curve at half-maximal effect; nearly all actives have a fitted effect of over 60% in size)
# Chain of Cytochrome P450 2D6 (Homo sapiens) (P10635 whole entry, looked up): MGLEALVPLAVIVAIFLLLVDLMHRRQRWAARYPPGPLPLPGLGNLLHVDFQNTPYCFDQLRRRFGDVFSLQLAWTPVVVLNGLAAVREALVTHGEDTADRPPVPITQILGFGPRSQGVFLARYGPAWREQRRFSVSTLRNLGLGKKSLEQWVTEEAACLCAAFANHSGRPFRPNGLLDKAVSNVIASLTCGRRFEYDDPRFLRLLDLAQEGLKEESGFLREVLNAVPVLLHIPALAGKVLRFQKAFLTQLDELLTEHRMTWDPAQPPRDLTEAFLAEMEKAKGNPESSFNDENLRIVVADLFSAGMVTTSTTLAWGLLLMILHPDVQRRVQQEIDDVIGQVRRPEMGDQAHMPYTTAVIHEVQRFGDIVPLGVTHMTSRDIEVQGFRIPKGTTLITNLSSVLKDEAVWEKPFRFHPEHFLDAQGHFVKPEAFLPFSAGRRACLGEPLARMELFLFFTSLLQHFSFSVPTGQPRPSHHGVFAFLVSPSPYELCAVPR
# Summary of the method: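 Luminescent read-out of luciferin formed by 5 nM human CYP2D6 demethylating 30 uM Luciferin-ME EGE (Km level) over 60 min at room temperature after NADPH regeneration addition. Data normalized to full inhibition by 1.43 uM quinidine.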
# [13] = measured here: cell count channel max response
# [14] = measured here: lipid channel max response
compound,measurement,setting,value
O=C(OC1CCN(CCCl)CC1)C(c1ccccc1)c1ccccc1,outcome,[1],inactive
same,Potency,[2],12.6 µM (active)
same,outcome,[3],inactive
same,Potency,[4],> 46 µM (inactive)
same,Potency,[5],> 46 µM (inactive)
same,outcome,[6],inactive
same,Potency,[7],inactive
same,Potency,[8],inactive
same,"activity change, negative = inhibition",[9]; at 57.5 µM (top of the series),0.755% (inactive)
same,max response,[9]; [13],-17.2%
same,max response,[9]; [14],-14.8%
O=C(Nc1ccccc1)N1CC2(CCN(C(=O)Oc3ccccc3)CC2)C1,outcome,[1],inactive
same,Potency,[2],20 µM (active)
same,"activity change, negative = inhibition",[10],23.8% (inactive)
same,outcome,[3],inactive
same,Potency,[5],> 46 µM (inactive)
same,outcome,[6],inactive
same,Potency,[7],inactive
same,Potency,[8],15.8 µM (active)
same,outcome,[11],inactive
CC(CCC(=O)O)C1CCC2C3C(=O)CC4CC(=O)CC[C@@]4(C)C3CC(=O)[C@]12C (stereo partly specified),"activity change, negative = inhibition",[9]; at 57.5 µM (top of the series),1.06% (inactive)
same,max response,[9]; [13],16%
same,max response,[9]; [14],21.9%
COc1ccc(NC(=O)N2CC[C@@]3(CCCN(C(=O)Oc4ccccc4)C3)C2)cc1,outcome,[1],inactive
same,Potency,[2],inactive
same,"activity change, negative = inhibition",[10],4.32% (inactive)
same,outcome,[3],inactive
same,Potency,[5],> 46 µM (inactive)
same,outcome,[6],inactive
same,Potency,[7],inactive
same,Potency,[8],inactive
same,Potency,[12],6.31 µM (active)
same,outcome,[11],inactive
CC(C)CN1CC[C@@]2(CCCN(C(=O)Oc3ccccc3)C2)C1,outcome,[1],inactive
same,"activity change, negative = inhibition",[10],-1.09% (inactive)
same,outcome,[3],inactive
same,outcome,[6],inactive
same,Potency,[7],inactive
same,Potency,[8],inactive
same,Potency,[12],6.31 µM (active)
same,outcome,[11],inactive
O=C(Nc1cccc(F)c1)N1CCCC2(CCN(C(=O)Oc3ccccc3)CC2)C1,outcome,[1],inactive
same,Potency,[2],10 µM (active)
same,outcome,[3],inactive
same,Potency,[5],> 46 µM (inactive)
same,outcome,[6],inactive
same,Potency,[8],inactive
same,outcome,[11],inactive
C=C1CC[C@H](O)C/C1=C/C=C1\CCC[C@]2(C)[C@H]1CC[C@H]2[C@@H](C)CCCC(C)C,"activity change, negative = inhibition",[9]; at 25.7 µM (top of the series),0.847% (inactive)
same,max response,[9]; [13],8.85%
same,max response,[9]; [14],12%
C[C@@H](C(=O)O)c1ccc(-c2ccccc2)c(F)c1,"activity change, negative = inhibition",[9]; at 25.7 µM (top of the series),2.45% (inactive)
same,max response,[9]; [13],2.3%
same,max response,[9]; [14],1.21%
CN1C[C@H](C(=O)N[C@]2(C)O[C@]3(O)[C@H]4CCCN4C(=O)[C@H](Cc4ccccc4)N3C2=O)C[C@H]2c3cccc4[nH]cc(c34)C[C@@H]21,"activity change, negative = inhibition",[9]; at 25.7 µM (top of the series),-4.57% (inactive)
same,max response,[9]; [13],-15.1%
same,max response,[9]; [14],-19.9%
COc1ccc2cc1Oc1ccc(cc1)C[C@H]1c3cc(c(OC)cc3CCN1C)Oc1c(OC)c(OC)cc3c1[C@@H](C2)N(C)CC3,"activity change, negative = inhibition",[9]; at 25.7 µM (top of the series),-4.24% (inactive)
same,max response,[9]; [13],-9.67%
same,max response,[9]; [14],-10.6%
CCCN1CCc2cc(O)cc3c2C1Cc1ccc(O)c(O)c1-3 (stereo unspecified),outcome,[11],inactive
